Results as given in PubChem BioAssay AID1159580 (chemical genetic matrix, 2015).
Several values for one entry are separate records, joined by “and”; a condition that tells them apart may be missing. Equal entries are not always repeated. Among all 5,500 compounds or so, about 2,000 (36%) were called active. Not shown: some 18% with an inconclusive outcome. Cut-off read from the data, not from the text of the source: active = normalized growth mostly below about 0.91 (no sharp cut-off); inconclusive = no clear call, values can overlap the other calls; inactive = mostly above about 0.92. The list shows a part of the results.

Assay: chemical genetic growth profiling, strain panel (AID 1159580);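 note: tested at 20 µM; growth read once vehicle control cultures reached saturation at 30 °C; 1 = growth at the plate median or of vehicle wells; lower values mean less growth of the strain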
Settings: S. cerevisiae deletion strains, growth OD

Measured: normalized growth

CN(C)CCC=C1c2ccccc2C=Cc2ccccc21
inactive: locus YAL013W, strain DEP1, stronger effect = lower value 0.995 | locus YAL030W, strain snc1, stronger effect = lower value 0.982 | locus YAL040C, strain CLN3, stronger effect = lower value 1.07 | locus YBL061C, strain skt5, stronger effect = lower value 0.995 | locus YBR009C, strain hhf1, stronger effect = lower value 0.99 | locus YBR021W, strain FUR4, stronger effect = lower value 0.958 | locus YBR023C, strain chs3, stronger effect = lower value 0.978 | locus YBR171W, strain sec66, stronger effect = lower value 1 | locus YBR229C, strain ROT2, stronger effect = lower value 0.995 | locus YBR231C, strain swc5, stronger effect = lower value 0.997 | locus YBR279W, strain paf1, stronger effect = lower value 0.979 | locus YCL011C, strain gbp2, stronger effect = lower value 0.984 | locus YCL016C, strain dcc1, stronger effect = lower value 0.954 | locus YCL029C, strain bik1, stronger effect = lower value 1 | locus YCL061C, strain MRC1 (second series), stronger effect = lower value 0.999 | locus YCL061C, strain MRC1, stronger effect = lower value 0.992 | locus YCL069W, strain vba3, stronger effect = lower value 0.993 | locus YCR088W, strain abp1, stronger effect = lower value 0.998 | locus YDL005C, strain med2, stronger effect = lower value 0.991 | locus YDL035C, strain GPR1, stronger effect = lower value 0.954 | locus YDL040C, strain nat1, stronger effect = lower value 0.967 | locus YDL074C, strain BRE1, stronger effect = lower value 0.956 | locus YDL101C, strain DUN1, stronger effect = lower value 1.02 | locus YDL134C, strain PPH21, stronger effect = lower value 0.996 | locus YDL185W, strain tfp1, stronger effect = lower value 0.949 | locus YDL192W, strain arf1, stronger effect = lower value 0.988 | locus YDR001C, strain nth1, stronger effect = lower value 0.983 | locus YDR069C, strain doa4, stronger effect = lower value 0.918 | locus YDR101C, strain arx1, stronger effect = lower value 1.05 | locus YDR150W, strain NUM1, stronger effect = lower value 0.987 | locus YDR159W, strain sac3, stronger effect = lower value 1 | locus YDR162C, strain NBP2, stronger effect = lower value 0.95 | locus YDR195W, strain ref2 1.05 | locus YDR297W, strain sur2, stronger effect = lower value 0.971 | locus YDR318W, strain mcm21, stronger effect = lower value 0.982 | locus YDR334W, strain swr1, stronger effect = lower value 0.958 | locus YDR335W, strain msn5, stronger effect = lower value 0.969 | locus YDR388W, stronger effect = lower value 0.959 | locus YDR392W, strain spt3, stronger effect = lower value 0.988 | locus YDR502C, strain sam2, stronger effect = lower value 0.996 | locus YEL003W, strain gim4, stronger effect = lower value 0.987 | locus YEL037C, strain rad23, stronger effect = lower value 1 | locus YEL061C, strain CIN8 (second series), stronger effect = lower value 0.982 | locus YEL061C, strain CIN8, stronger effect = lower value 0.99 | locus YER002W, strain NOP16, stronger effect = lower value 1.04 | locus YER015W, strain faa2, stronger effect = lower value 0.969 | locus YER016W, strain bim1, stronger effect = lower value 0.998 | locus YER110C, stronger effect = lower value 0.984 | locus YER111C, strain swi4, stronger effect = lower value 0.993 | locus YER155C, strain BEM2 (second series), stronger effect = lower value 0.967 | locus YER155C, strain BEM2, stronger effect = lower value 1.02 | locus YER167W, strain BCK2, stronger effect = lower value 0.999 | locus YFR010W, strain ubp6, stronger effect = lower value 0.95 | locus YGL078C, strain dbp3, stronger effect = lower value 0.985 | locus YGL086W, strain mad1, stronger effect = lower value 1.01 | locus YGL167C, strain pmr1, stronger effect = lower value 0.976 | locus YGL173C, strain kem1, stronger effect = lower value 1 | locus YGL227W, strain vid30, stronger effect = lower value 0.97 | locus YGL240W, strain doc1, stronger effect = lower value 1.02 | locus YGL248W, strain PDE1, stronger effect = lower value 0.998 | locus YGL253W, strain hxk2, stronger effect = lower value 0.988 | locus YGR135W, strain pre9, stronger effect = lower value 0.919 | locus YGR252W, strain gcn5, stronger effect = lower value 0.904 | locus YHR013C, strain ard1, stronger effect = lower value 0.945 | locus YHR027C, strain rpn1, stronger effect = lower value 0.953 | locus YHR030C, strain SLT2, stronger effect = lower value 0.983 and 1.01 | locus YHR079C, strain IRE1 (second series), stronger effect = lower value 0.984 | locus YHR079C, strain IRE1, stronger effect = lower value 1.02 | locus YHR094C, strain hxt1, stronger effect = lower value 0.99 | locus YHR129C, strain ARP1, stronger effect = lower value 0.993 | locus YHR142W, strain chs7, stronger effect = lower value 0.959 | locus YHR200W, strain rpn10, stronger effect = lower value 0.998 | locus YIL066C, strain RNR3, stronger effect = lower value 0.974 | locus YIL073C, strain SPO22, stronger effect = lower value 0.94 | locus YIL125W, strain kgd1, stronger effect = lower value 1.02 | locus YIR030C, strain dcg1, stronger effect = lower value 0.988 | locus YJL092W, strain hpr5, stronger effect = lower value 0.98 | locus YJL095W, strain BCK1 (second series), stronger effect = lower value 0.98 | locus YJL095W, strain BCK1, stronger effect = lower value 0.903 and 1.02 | locus YJL115W, strain asf1, stronger effect = lower value 0.951 | locus YJL129C, strain trk1, stronger effect = lower value 1.01 | locus YJL134W, strain LCB3, stronger effect = lower value 0.988 | locus YJL154C, strain vps35, stronger effect = lower value 0.979 | locus YJL164C, strain tpk1, stronger effect = lower value 0.998 | locus YJL166W, strain qcr8, stronger effect = lower value 0.996 | locus YJL187C, strain SWE1 (second series), stronger effect = lower value 1.01 | locus YJR043C, strain POL32, stronger effect = lower value 1.04 | locus YJR066W, strain TOR1, stronger effect = lower value 0.956 | locus YJR075W, strain HOC1, stronger effect = lower value 0.982
active: locus YAL021C, strain ccr4, stronger effect = lower value 0.893 | locus YAL026C, strain drs2, stronger effect = lower value 0.901 | locus YDR137W, strain rgp1, stronger effect = lower value 1.18 [resistant]
